Among all 100,000 compounds or so, about 770 (0.77%) were called active. Rule as the data show it: active = inhibition above about 50%; inactive = the rest. Many of the other results were omitted from the sample, so actives are more common in it than they were.

The target of the assay is Gag-Pol polyprotein (Human immunodeficiency virus type 1 group M subtype B (isolate HXB2)) (UniProt P04585). Description: RNase H inhibition, HIV 1 Gag Pol polyprotein, FRET biochemical assay, screening (AID 372). Conditions: HIV-1 RT RNase H, FRET RNA/DNA substrate fluorescence; at 10 µM; stronger effect = higher value.
In general, inhibition refers to the share of the control response that was lost under treatment. For the compound `Cn1c(/C=C/c2ccc(Br)cc2)c([N+](=O)[O-])c(=O)n(C)c1=O`, the inhibition was 6% (inactive). Under `O=c1[nH]c(=S)n(-c2ccc(Br)cc2)c(O)c1/C=C1\C=Nc2ccccc21` stands 20% (inactive). Under `N#C/C(=C/c1cccc(Cl)c1)C(=O)Nc1cccc(Br)c1` stands 12% (inactive). To `Cc1ccc(N2NC(=O)/C(=C/c3ccc(Br)cc3)C2=O)cc1C` belongs 15% (inactive); to `Cc1ccc(N2C(=O)NC(=O)/C(=C\c3cccc(C(F)(F)F)c3)C2=O)cc1C`, 5% (inactive). As to `Cc1ccccc1NC(=O)c1c(NC(=O)c2ccco2)sc2c1CCC2`, the inhibition is 24% (inactive). To `CCc1c(C)sc(NC(=O)C2CCCCC2C(=O)O)c1C#N` (configuration not stated) belongs 75% (active); to `Cc1ccc(/C=C2\SC(=S)N(CCC(=O)Nc3ccc([N+](=O)[O-])cc3O)C2=O)cc1`, 52% (active). For `Cc1ccc([N+](=O)[O-])cc1S(=O)(=O)n1cnc2ccccc21`, the inhibition was 22% (inactive). `O=Cc1ccc(-c2ccc(OC(F)(F)F)cc2)o1`: the inhibition is 7% (inactive). To `C=CCNC(=S)Nc1ccc2nc3c4ccccc4c4ccccc4c3nc2c1` belongs 24% (inactive). To `CS(=O)(=O)N(CC(=O)N1CCCC1)c1cccc(Cl)c1` belongs 6% (inactive); to `COc1ccc(C(=O)Nc2ccc(NC(C)=O)cc2)cc1[N+](=O)[O-]`, 5% (inactive); to `Cc1ccccc1NCC(=O)N/N=C\c1c(Br)cc(Br)c(O)c1Br`, 16% (inactive). To `COc1ccc(NC(=O)c2c(NC(=O)c3ccco3)sc3c2CCC3)cc1` belongs 15% (inactive). Turning to `Cc1c(NC(=O)c2cc(Cl)ccc2Cl)cccc1-c1nc2ccccc2s1`, the inhibition is 9% (inactive). Under `O=C(NCc1ccccn1)C(=O)Nc1ccc(F)cc1` stands 12% (inactive); under `COc1ccc(C(NC(=O)C(C)C)c2ccc3cccnc3c2O)cc1OC` (configuration not stated), 5% (inactive). To `COc1ccccc1NC(=O)Nc1cccc2ccccc12` belongs 15% (inactive); to `O=C(c1ccccc1)c1cc(Cl)cc2c1NC(C(=O)O)C1CC=CC21` (configuration not stated), 30% (inactive). Under `CCOc1cc(/C=C(\C#N)c2ccc([N+](=O)[O-])cc2)ccc1O` stands 8% (inactive). Turning to `Clc1cccc(Cl)c1OCCCN1CCCCC1`, the inhibition was 2% (inactive). Under `Cc1ccc(C(=O)N2CCc3ccccc32)cc1[N+](=O)[O-]` stands 5% (inactive); under `Oc1ccc(C=Nc2ccc(Cl)c(Cl)c2)cc1O`, 17% (inactive). To `COc1cc(/C=N/n2c(-c3ccc(C)cc3)n[nH]c2=S)ccc1O` belongs 8% (inactive); to `COc1ccc(CNC(=O)CSc2nc3ccccc3[nH]2)cc1`, 3% (inactive). Under `Cc1ccc(-n2nc3ccc(NC(=O)c4ccc([N+](=O)[O-])cc4)cc3n2)cc1Cl` stands 53% (active).
